Test [1] in a line: binders of probe aFSTL3 on microarray, primary screen, stem cell growth factor project, biochemical, small-molecule microarray, fluorescence 635/667 (AID 1064).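 Also: measures binding of the biotinylated anti-FSTL3 antibody to printed compounds.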 The conditions noted are these: higher = more signal.
Test [2] in a line: binders from COS7 lysate, DM2A8 probe, primary screen, torsin A project, cell lysate, small-molecule microarray, fluorescence 635/667 (AID 1065). The conditions noted are these: higher = more signal, COS7 lysate expressing mutant human TOR1A.
Test [3] can be described thus: binders of probe aFGF2 on microarray, primary screen, stem cell growth factor project, biochemical, small-molecule microarray, fluorescence 635/667 (AID 1067).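 Also: measures binding of biotinylated aFGF2 protein to printed compounds on slides; z-score merges feature fluorescence and signal-to-noise across triplicate slides.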 Conditions: higher = more signal.
Test [4] in a line: binders of probe aFGF10 on microarray, primary screen, stem cell growth factor project, biochemical, small-molecule microarray, fluorescence 635/667 (AID 1071).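 Also: score merges 667 nm spot intensity and signal to noise from triplicate slides.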 The conditions noted are these: higher = more signal.
Test [5] addresses Neurogenic locus notch homolog protein 2 (Homo sapiens) (UniProt Q04721). Nature of the test: Notch2 binders on small-molecule microarrays, primary screen, biochemical, small-molecule microarray, 635 nm fluorescence, stem cell growth factors (AID 1073). The conditions noted are these: Notch2 binding, higher = more signal.
For test [6], the target named is Pro-neuregulin-1, membrane-bound isoform (Homo sapiens) (UniProt Q02297). Nature of the test: NRG1 binders on small-molecule microarrays, primary screen, psychiatric disease protein project, biochemical, small-molecule microarray, fluorescence 635/667 (AID 1075).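 Also: score combines 667 nm spot fluorescence with signal to noise.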 The conditions noted are these: NRG1 binding, 635 nm fluorescence, higher = more signal.
The test system of test [7] is Neuregulin-1 EGF-like domain. Nature of the test: binders of neuregulin-1 EGF-like domain, primary screen, biochemical, small-molecule microarray, 635 nm fluorescence (AID 1081).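 Also: binding of the protein to compounds printed on small-molecule microarray slides.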 The conditions noted are these: small-molecule microarray binding, higher = more signal.
Test [8] is described as follows: FRG1 promoter luciferase signal modulators, primary screen, FRG1 inhibition for FSHD, cell-based, C2C12 myotubes, firefly/Renilla luciferase, luminescence (AID 1084). Conditions: higher = more signal, called active from +8 up or from −8 down.
A short description of test [9]: binders of probe aFST on microarray, primary screen, stem cell growth factor project, biochemical, small-molecule microarray, fluorescence 635/667 (AID 1086).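 Also: score merges 667 nm fluorescence with signal-to-noise of each printed compound spot.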 Conditions: higher = more signal.
Test [10] can be described thus: binders of probe aHhip on microarray, primary screen, stem cell growth factor project, biochemical, small-molecule microarray, fluorescence 635/667 (AID 1087).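 Also: score merges spot fluorescence at 667nm with spot signal to noise ratio.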 The conditions noted are these: higher = more signal.

Activity calls are given as the source filed them.

Sequence of Neurogenic locus notch homolog protein 2 (Homo sapiens) (Q04721 whole entry, looked up, canonical isoform): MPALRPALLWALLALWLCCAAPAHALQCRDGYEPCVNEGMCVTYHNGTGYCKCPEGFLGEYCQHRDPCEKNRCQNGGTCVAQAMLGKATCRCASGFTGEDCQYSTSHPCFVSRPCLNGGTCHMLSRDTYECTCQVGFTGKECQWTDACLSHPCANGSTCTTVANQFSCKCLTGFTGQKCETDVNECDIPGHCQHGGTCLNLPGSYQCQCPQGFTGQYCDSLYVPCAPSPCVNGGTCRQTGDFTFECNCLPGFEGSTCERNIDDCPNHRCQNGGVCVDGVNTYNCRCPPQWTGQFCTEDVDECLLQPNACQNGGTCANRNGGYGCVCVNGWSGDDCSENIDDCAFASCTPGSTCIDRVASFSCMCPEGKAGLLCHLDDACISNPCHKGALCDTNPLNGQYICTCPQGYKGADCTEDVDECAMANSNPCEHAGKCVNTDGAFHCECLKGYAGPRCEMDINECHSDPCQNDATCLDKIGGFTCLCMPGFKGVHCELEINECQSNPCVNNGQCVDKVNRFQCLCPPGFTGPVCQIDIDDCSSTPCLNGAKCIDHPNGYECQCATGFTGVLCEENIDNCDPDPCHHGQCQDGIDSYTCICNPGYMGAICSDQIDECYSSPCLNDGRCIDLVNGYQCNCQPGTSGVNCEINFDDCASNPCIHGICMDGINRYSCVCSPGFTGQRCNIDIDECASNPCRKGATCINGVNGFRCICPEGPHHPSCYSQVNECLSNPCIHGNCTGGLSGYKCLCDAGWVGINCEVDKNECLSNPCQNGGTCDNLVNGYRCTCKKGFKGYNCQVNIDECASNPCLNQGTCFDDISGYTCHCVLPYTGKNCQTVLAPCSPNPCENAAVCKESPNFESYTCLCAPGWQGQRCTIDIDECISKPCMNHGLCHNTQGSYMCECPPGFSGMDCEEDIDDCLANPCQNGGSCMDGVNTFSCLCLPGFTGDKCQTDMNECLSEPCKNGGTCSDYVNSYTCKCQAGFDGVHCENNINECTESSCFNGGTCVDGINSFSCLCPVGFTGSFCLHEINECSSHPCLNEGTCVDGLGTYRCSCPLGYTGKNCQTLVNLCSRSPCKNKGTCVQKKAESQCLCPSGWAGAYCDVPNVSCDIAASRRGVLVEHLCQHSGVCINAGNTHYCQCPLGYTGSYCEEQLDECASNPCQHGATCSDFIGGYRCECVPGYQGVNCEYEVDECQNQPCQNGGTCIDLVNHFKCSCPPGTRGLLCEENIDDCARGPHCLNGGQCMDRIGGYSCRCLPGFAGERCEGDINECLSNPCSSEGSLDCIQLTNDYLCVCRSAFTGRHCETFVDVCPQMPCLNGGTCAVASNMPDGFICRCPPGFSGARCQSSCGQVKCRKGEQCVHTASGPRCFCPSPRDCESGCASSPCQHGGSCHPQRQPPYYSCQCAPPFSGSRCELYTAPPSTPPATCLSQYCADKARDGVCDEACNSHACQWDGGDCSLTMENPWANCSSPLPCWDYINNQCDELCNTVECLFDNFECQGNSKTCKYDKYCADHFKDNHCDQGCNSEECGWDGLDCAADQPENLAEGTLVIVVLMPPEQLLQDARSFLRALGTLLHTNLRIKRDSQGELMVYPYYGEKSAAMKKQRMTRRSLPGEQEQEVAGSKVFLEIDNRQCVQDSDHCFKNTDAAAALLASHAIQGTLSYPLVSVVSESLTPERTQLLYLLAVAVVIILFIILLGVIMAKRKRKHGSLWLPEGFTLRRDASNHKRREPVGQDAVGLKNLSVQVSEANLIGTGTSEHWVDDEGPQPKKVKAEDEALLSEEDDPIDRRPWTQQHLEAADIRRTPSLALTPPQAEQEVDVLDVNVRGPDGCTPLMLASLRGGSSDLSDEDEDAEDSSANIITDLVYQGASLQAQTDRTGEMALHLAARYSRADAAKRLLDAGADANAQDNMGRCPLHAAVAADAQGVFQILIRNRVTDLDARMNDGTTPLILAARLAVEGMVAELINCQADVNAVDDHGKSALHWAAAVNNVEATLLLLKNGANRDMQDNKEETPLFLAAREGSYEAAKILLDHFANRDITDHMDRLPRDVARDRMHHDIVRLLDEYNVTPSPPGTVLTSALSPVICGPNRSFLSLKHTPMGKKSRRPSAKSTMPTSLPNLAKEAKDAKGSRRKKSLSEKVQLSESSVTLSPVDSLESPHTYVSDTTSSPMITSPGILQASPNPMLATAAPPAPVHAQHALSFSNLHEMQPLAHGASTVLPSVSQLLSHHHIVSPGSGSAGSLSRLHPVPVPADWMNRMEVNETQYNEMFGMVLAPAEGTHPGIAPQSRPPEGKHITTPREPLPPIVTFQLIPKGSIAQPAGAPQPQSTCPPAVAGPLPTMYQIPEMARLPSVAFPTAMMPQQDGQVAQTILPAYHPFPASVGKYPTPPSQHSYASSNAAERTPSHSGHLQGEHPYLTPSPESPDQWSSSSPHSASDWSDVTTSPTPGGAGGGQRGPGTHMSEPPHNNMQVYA
Sequence of Pro-neuregulin-1, membrane-bound isoform (Homo sapiens) (Q02297 whole entry, looked up, the tested form may be a part, canonical isoform): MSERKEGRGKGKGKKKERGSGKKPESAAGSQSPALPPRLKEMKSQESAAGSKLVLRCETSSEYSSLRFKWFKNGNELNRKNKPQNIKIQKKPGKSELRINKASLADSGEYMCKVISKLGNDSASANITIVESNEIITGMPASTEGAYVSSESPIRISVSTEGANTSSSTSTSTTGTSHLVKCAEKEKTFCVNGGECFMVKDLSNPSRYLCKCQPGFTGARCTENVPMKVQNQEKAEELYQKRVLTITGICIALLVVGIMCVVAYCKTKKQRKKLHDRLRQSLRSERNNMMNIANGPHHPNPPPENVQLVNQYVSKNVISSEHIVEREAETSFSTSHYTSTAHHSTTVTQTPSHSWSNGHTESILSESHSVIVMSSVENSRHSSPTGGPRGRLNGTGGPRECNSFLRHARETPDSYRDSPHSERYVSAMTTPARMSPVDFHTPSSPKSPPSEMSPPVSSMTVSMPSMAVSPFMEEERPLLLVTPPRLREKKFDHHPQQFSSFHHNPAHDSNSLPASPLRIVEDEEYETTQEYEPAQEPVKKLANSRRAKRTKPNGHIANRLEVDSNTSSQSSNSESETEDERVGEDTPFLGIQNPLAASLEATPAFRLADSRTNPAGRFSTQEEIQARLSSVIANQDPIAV

With `O=C(NCc1ccccc1)[C@@H]1c2ccccc2C(=O)N(Cc2cc(C(F)(F)F)cc(C(F)(F)F)c2)[C@H]1c1ccc(CO)cc1`, the composite z-score was -0.501 in test [1]; 1.62 in test [2]; -0.118 in test [3]; 0.409 in [4]; 0.685 in [5]; 0.71 in test [6]. Besides, the composite z-score in test [7] was 1.27; in test [9], 0.423; in [10], 0.0505. Moreover, in test [8], the z-score is -0.354 (inactive).
Regarding `OCCCC1=CC(c2ccc(CN3CCCC3)cc2)N(Cc2cccc(OC(F)(F)F)c2)CC1` (stereo not given), the composite z-score in test [1] was 0.373; in test [2], 0.134; in test [3], -0.0853; in test [4] it was 0.0263; in [5], -0.546; in [6] it was 0.0603. The composite z-score in [7] is 0.0735; in [9] it was -0.176; in [10], -0.236. In [8], the z-score was 0.372 (inactive).
For the compound `O=C1O[C@@H](c2ccccc2)[C@@H](c2ccccc2)N2[C@@H](c3ccc(OCCO)cc3)[C@]3(C(=O)Nc4ccc(C#CC5(O)CCCCCC5)cc43)[C@@H](C(=O)Nc3nc4ccccc4s3)[C@H]12`, the composite z-score was -0.017 in test [1]; 1.17 in test [2]; 0.0649 in test [3]; 0.517 in [4]; 1.46 in test [5]; 1.51 in test [6]. Further, the composite z-score in [7] amounted to 1.24; in test [9], 0.397; in [10], 0.113. Besides, the z-score in [8] was 2.48 (inactive).
`O=C1[C@H]2C=C(I)[C@H](C[C@@H]2OCCCCCCO)[C@@]12CO2`: the composite z-score in [1] is -0.123; in test [2] it was 0.249; in test [3] it was -0.169; in test [4], 0.0956; in [5], 1.01; in [6] it was -0.715. The composite z-score in [7] was -0.175; in test [9], -0.132; in [10] it was -0.183. Moreover, the z-score in test [8] was 0.622 (inactive).
As for `COC(=O)[C@@]1(Cc2ccccc2)[C@H]2c3cc(C(=O)N4CCCC4)n(Cc4ccc(OC)c(OC)c4)c3C[C@H]2CN1C(=O)c1ccccc1`, the composite z-score in [1] was determined as 0.439; in [2] it was 0.411; in [3], 0.141; in [4] it was 0.605; in test [5] it was 1.77; in [6], 2.16. The values for the composite z-score in [7], in test [9] and in test [10] were 1.4, 1.88 and 0.857, respectively. In [8], the z-score is 0.626 (inactive).
`O=C(O)[C@H](Cc1ccccc1)n1cc(C2(O)CCCCC2)nn1`: the composite z-score in test [1] is -0.44; in test [2], 0.444; in test [3], -0.103; in [4], 0.262; in [5], -0.0666; in test [6], 0.0741. The composite z-score was 0.993 in [7], 0.163 in test [9] and -0.0645 in test [10]. For the same compound, the z-score in test [8] is 1.64 (inactive).
With `COc1ccc(C(=O)Nc2ccc(CN3C(=O)[C@@]4(O[C@@H](CCn5cc(CCO)nn5)[C@H]([Si](C)(C)c5ccc(OC)cc5)[C@H]4C)c4ccccc43)cc2)cc1`, the composite z-score in [1] was -0.249; in [2], 0.269; in test [3], -0.0613; in test [4], 0.462; in test [5] it was 0.534; in test [6] it was 0.587. Besides, the composite z-score in [7] was 1.16; in [9], 0.859; in test [10], -0.137. In addition, the z-score in test [8] is -3.59 (inactive).
Consider `O=C1c2ccccc2[C@@]2(Cc3ccccc3N(Cc3ccccc3)C2=O)[C@H](c2ccc(CO)cc2)N1Cc1ccccc1Cl`, for which the composite z-score is 0.209 in test [1]; -0.337 in test [2]; -0.0934 in [3]; -0.127 in test [4]; -1.04 in [5]; -0.579 in test [6]. Further, the composite z-score in [7] is -1.13; in [9], -0.164; in test [10] it was -0.0541. The z-score in [8] is 1.13 (inactive).
With `C=CC1c2cc(O)c(OC)cc2CCN1C` (stereo not given), the composite z-score was 0.0043 in [1]; -0.231 in test [2]; -0.103 in test [3]; 0.275 in [4]; -0.208 in test [5]; 0.0582 in [6]. The composite z-score amounted to 1.06 in test [7], 0.0531 in test [9] and 0.0373 in test [10]. The z-score in test [8] is -0.201 (inactive).
As for `CC[C@@H]1C=C(C(=O)O)[C@H](c2ccc(OC)cc2)N1S(=O)(=O)c1ccc(C)cc1`, the composite z-score in test [1] is 0.0675; in [2], -0.194; in test [3], -0.128; in [4], -0.0542; in test [5], 0.0174; in test [6], 0.993. Besides, the composite z-score in test [7] is 1.28; in [9], 0.233; in test [10], -0.0994. In addition, the z-score in test [8] was 0.267 (inactive).
For the compound `COC(=O)C(CC#Cc1ccc2c(c1)[C@]1(C(=O)N2)[C@H](c2ccccc2OCCO)N2[C@H](c3ccccc3)[C@H](c3ccccc3)OC(=O)[C@H]2[C@@H]1C(=O)N1CCc2cc(OC)c(OC)cc2C1)C(=O)OC`, the composite z-score in test [1] was -0.152; in [2], 0.179; in test [3], -0.0087; in test [4], 0.382; in test [5] it was 1.15; in test [6], 0.834. Further, the composite z-score is 1.3 in test [7], 0.383 in test [9] and -0.374 in [10]. Further, the z-score in test [8] is -1.14 (inactive).
As to `CCCCC(O)C1C=CC2C(=O)N(c3ccccc3)C(=O)C2N1Nc1ccc(C#N)cc1` (stereo not given), the composite z-score in test [1] was 0.805; in [2], -0.472; in [3], -0.074; in test [4], 0.226; in test [5] it was 1.27; in [6], 1.9. The composite z-score in [7] is 1.41; in test [9], 0.941; in test [10], -0.112. In [8], the z-score was 0.662 (inactive).
As for `C=CCC(OC(C)=O)[C@@H]1[C@@H](N(Cc2cccc3ccccc23)C(=O)Cc2ccc(OC)cc2)c2cc(OCCCO)ccc2N1C(=O)c1ccc2ccccc2c1` (stereo not given in full), the composite z-score in [1] is 0.175; in [2], 0.737; in test [3], -0.052; in [4], 0.113; in [5], -0.451; in [6], -0.0627. Besides, the composite z-score in [7] was -0.805; in test [9], 0.0737; in test [10] it was -0.337. Further, the z-score in test [8] was -1.75 (inactive).
Turning to `COCCOC(=O)N1C(=O)[C@@]2(c3cc(C#CCCO)ccc31)[C@H](C(N)=O)[C@H]1C(=O)O[C@H](c3ccccc3)[C@H](c3ccccc3)N1[C@@H]2c1ccccc1OCCO`, the composite z-score in [1] was -0.352; in [2], 0.755; in test [3], -0.0579; in test [4], 0.658; in [5], 1.11; in test [6], 1.43. The figures for the composite z-score in test [7], in test [9] and in [10] were 1.19, 0.52 and 0.219, respectively. In addition, the z-score in test [8] is -0.96 (inactive).
On to `N#Cc1ccc(NN2C(C(O)C3CC=CCC3)C=CC3C(=O)N(c4ccccc4)C(=O)C32)cc1` (stereo not given), for which the composite z-score is 0.076 in test [1]; -0.902 in test [2]; -0.073 in [3]; 0.39 in [4]; 1.5 in test [5]; 1.89 in test [6]. Also, the composite z-score in test [7] was 1.29; in [9], 1.28; in test [10], -0.0427. Further, the z-score in test [8] was 0.474 (inactive).

The values are drawn from PubChem BioAssay.
